Test results: the supplement of paper PMC9694430

Legend:
Assay in all cases: thermal shift delta Tm vs DMSO control; higher = stronger stabilization (binding)
Details in all cases: 12.5 µM; protein concentration 2 µM
[1] = tested on: LOC_OS01G01410-cb001
Procedure, shortened: (§1)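 Compounds dissolved in DMSO were added to purified rice kinase domain constructs, which had been expressed in E. coli, for differential scanning fluorimetry. Each well held 19.5 μl of 2 μM kinase in 100 mM potassium phosphate pH 7.5, 150 mM NaCl, 10% glycerol and 5 × SYPRO Orange. Fluorescence was followed from 25°C to 95°C at a rate of 0.05°C/s. Shifts in Boltzmann-fitted melting temperature are triplicate means relative to DMSO-only protein.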

[2] = tested on: LOC_OS01G02750-cb003
Procedure, shortened: as §1

[3] = tested on: LOC_OS01G10900-cb004
Procedure, shortened: as §1

[4] = tested on: LOC_OS01G13800-cb001
Procedure, shortened: as §1

[5] = tested on: LOC_OS01G14860-cb001
Procedure, shortened: as §1

[6] = tested on: LOC_OS01G21960-cb002
Procedure, shortened: as §1

[7] = tested on: LOC_OS01G39600-cb002
Procedure, shortened: as §1

[8] = tested on: LOC_OS01G48390-cb002
Procedure, shortened: as §1

[9] = tested on: LOC_OS01G51400-cb002
Procedure, shortened: as §1

[10] = tested on: T1, LOC_OS01G52050-cb004
T1 sequence (whole entry): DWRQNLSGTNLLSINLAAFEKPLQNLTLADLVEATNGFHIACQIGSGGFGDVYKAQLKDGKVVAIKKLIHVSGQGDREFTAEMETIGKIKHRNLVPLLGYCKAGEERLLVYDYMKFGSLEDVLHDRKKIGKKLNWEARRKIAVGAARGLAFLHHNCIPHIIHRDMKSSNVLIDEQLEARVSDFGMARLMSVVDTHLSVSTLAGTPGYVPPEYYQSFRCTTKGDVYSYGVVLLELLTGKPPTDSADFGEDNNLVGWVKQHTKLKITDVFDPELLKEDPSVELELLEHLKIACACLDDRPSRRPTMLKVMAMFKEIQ
Procedure, shortened: as §1

Compound	thermal shift delta Tm [1] [°C]	thermal shift delta Tm [2] [°C]	thermal shift delta Tm [3] [°C]	thermal shift delta Tm [4] [°C]	thermal shift delta Tm [5] [°C]	thermal shift delta Tm [6] [°C]	thermal shift delta Tm [7] [°C]	thermal shift delta Tm [8] [°C]	thermal shift delta Tm [9] [°C]	thermal shift delta Tm [10] [°C]
COc1ccc([C@@H]2OC[C@H]3[C@@H]2CO[C@@H]3c2ccc(O[C@@H]3O[C@H](CO)[C@@H](O)[C@H](O)[C@H]3O)c(OC)c2)cc1OC [Forsythin]	0.23	1.02	0.51	-0.29	0.27	0.16	-0.84	0.13	0.31	1.57
O=C(/C=C/c1ccc2ccccc2n1)c1ccncc1	0.4	-1.2	1.49	0.45	1.08	2.15	-0.61	0.91	0.46	-0.48
Nc1cccc(S(=O)(=O)N2CCCN(S(=O)(=O)c3ccc4c(c3)OCCO4)CC2)c1	0.49	1.98	0.15	0.22	0.23	0.8	-0.77	3.24	0.46	0.19
O=C(Nc1ccccc1C(=O)NC1CCCCNC1=O)c1cc2ccccc2s1 (stereo not given)	-0.16	1.09	0.05	0.44	0.04	0.32	-0.76	-0.09	0.19	-0.05
COc1ccc(S(=O)(=O)N(C(C)=O)c2ccccc2/C=C/c2cc[n+]([O-])cc2)cc1	-0.1	0.48	0.77	0.64	0.58	0.67	-0.39	0.12	-0.08	0.02
CN1CC(O)C2=C/C(=N/NC(N)=O)C(=O)C=C21 (stereo not given) [Carbazochrome]	0.3	0.81	-0.04	-0.31	0.31	0.23	0.14	-0.01	0.5	-1.17
C[C@@H](Oc1cc(-c2cnn(C3CCNCC3)c2)cnc1N)c1c(Cl)ccc(F)c1Cl	2.96	1.71	1.58	-0.59	0.41	-0.27	0.93	5.62	0.05	4.57
CN(c1ccccc1CNc1nc(Nc2ccc3c(c2)CC(=O)N3)ncc1C(F)(F)F)S(C)(=O)=O	2.5	7.01	2.35	0.34	5.2	2.72	8.33	3.62	1.93	8.95
Cc1c(NC(=O)c2ccc(C(C)(C)C)cc2)cccc1-c1cn(C)c(=O)c(Nc2ccc(C(=O)N3CCOCC3)cc2)n1	0.18	0.71	-1.08	0.18	-0.01	0.66	2.2	0.86	0.2	-0.23
CCNC(=O)C#Cc1ccc2c(C(=Nc3ccc(CN(C)C)cc3)c3ccccc3)c(O)[nH]c2c1	1.75	1.1	0.16	-0.3	5.63	0.65	3.52	1.35	-0.33	2.8
NC[C@@](O)(c1ccc(Cl)cc1)c1ccc(-c2cn[nH]c2)cc1	0.04	1.13	0.24	0.5	0.53	1.22	-0.16	1.06	0.36	0.51
CN1CCC(CNc2ccc3ncc(-c4cccc(OC(F)(F)F)c4)n3n2)CC1 [SGI-1776 free base]	0.34	4.11	3.96	0.13	0.51	2.41	0.68	0.82	0.07	3.81
CN(C)CCOc1ccc(-c2nc(-c3ccncc3)c(-c3ccc4c(c3)CC/C4=N\O)[nH]2)cc1	1.77	0.07	3.19	0.05	0.42	-0.07	0.16	1.16	0.46	0.22
CCn1c(N)c(C(=O)NC)c(=O)c2ccc(C#CC(C)(O)COC)nc21 (stereo not given)	0.45	0.44	-0.01	-0.17	0.21	0.3	-1.69	0.18	0.37	0.36
COc1cc2ncnc(Nc3ccc(O)c(Br)c3)c2cc1OC	1.47	-0.02	0.65	-0.02	0.9	0.93	-1.06	3	0.29	1.31
CNc1nc(Nc2cnn([C@H]3CCN(C4COC4)C[C@@H]3F)c2Cl)ncc1C(F)(F)F	0.23	0.99	0.28	0.15	0.15	1.33	0.09	1.82	0.18	1.16
CC(C)n1ncnc1-c1cn2c(n1)-c1ccc(O[C@@H](C)C(N)=O)cc1OCC2	0.47	1.25	0.08	0.67	0.28	0.8	0.74	0.6	0.1	0.31
CNc1nc(-c2ccc3c(N)n[nH]c3c2)cc(N2C[C@@H](C(=O)NC3CCCCC3)CC[C@H]2C)n1	-0.44	0.32	0.09	0.25	0.55	1.02	-5.84	0.39	0.44	0.02
Cn1ncc(Cl)c1-c1cc(C(=O)N[C@H](CN)Cc2cccc(F)c2)sc1Cl	0.78	2.36	0.19	-0.25	0.67	0.59	-0.1	0.28	0.18	0.5
COc1ccc(COc2cc3oc(=O)c4cc(C(C)O)ccc4c3cc2OC)cc1 (stereo not given) [Palomid 529 (P529)]	0.67	0.16	1.07	0.03	0.14	0.64	-0.21	0.4	0	0.04
